Laboratory results published in PubChem BioAssay AID1499 (Sanford-Burnham Center for Chemical Genomics, 2009).
The campaign covered roughly 93,000 compounds. About 65 (0.07%) were called active.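 How the source made its calls: active means 10 µM primary screen giving 50% or more activity, confirmed by 40% or more on retest at that dose; inactive means the rest.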 Many of the other results were omitted from the sample, so actives are more common in it than they were.

target: Integrin beta-2 (Homo sapiens) + Integrin alpha-M (Homo sapiens) (UniProt P05107+P11215); experiment: enhancers of CD11b/CD18 adhesion to fibrinogen, primary screen, K562 cells, luminescence (AID 1499); settings: ATPlite luminescence, at 10 µM, active compounds read high
Sequence (P05107 whole entry, looked up, other chains not shown): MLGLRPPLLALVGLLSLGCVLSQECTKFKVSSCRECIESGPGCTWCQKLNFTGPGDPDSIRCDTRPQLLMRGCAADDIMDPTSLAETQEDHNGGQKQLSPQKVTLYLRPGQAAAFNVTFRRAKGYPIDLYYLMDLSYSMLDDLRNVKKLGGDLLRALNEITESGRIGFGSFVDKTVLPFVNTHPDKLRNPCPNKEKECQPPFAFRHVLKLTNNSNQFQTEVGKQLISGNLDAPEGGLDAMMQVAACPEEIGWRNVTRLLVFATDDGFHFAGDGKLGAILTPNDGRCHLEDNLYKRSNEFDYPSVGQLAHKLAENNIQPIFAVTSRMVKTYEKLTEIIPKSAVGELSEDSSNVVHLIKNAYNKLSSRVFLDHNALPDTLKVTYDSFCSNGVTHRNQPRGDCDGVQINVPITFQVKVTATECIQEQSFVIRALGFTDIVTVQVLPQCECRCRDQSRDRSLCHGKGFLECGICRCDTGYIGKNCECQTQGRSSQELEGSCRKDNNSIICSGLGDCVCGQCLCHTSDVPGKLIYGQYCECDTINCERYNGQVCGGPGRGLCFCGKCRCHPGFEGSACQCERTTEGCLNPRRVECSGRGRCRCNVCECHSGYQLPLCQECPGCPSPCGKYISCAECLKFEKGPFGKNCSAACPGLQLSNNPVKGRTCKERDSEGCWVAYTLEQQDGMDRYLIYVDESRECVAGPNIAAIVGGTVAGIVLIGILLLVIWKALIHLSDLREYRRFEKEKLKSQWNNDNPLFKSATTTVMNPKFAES

activation, inactive:
Cc1nn(C)c(Oc2ccccc2)c1CCNS(=O)(=O)c1ccc(F)cc1 4.8%, O=C(Oc1ccccc1Cl)c1ccc(N2CCOCC2)c([N+](=O)[O-])c1 -0.9%, Cc1ccc(NC(=O)CC2C(=O)N(Cc3ccccc3)C(=S)N2NC(=O)c2cccc(F)c2)c(C)c1 (configuration not stated) 2.6%, O=C(COC(=O)Cn1cnc2ccccc2c1=O)NCC12CC3CC(CC(C3)C1)C2 5.2%, CC(NC(=O)CSc1nc2c(cc1C#N)CN(C)CC2)c1ccccc1 (configuration not stated) -1.5%, Cc1ccc(S(=O)(=O)C2C(=O)NC3(C)CC2c2ccccc2O3)cc1 (configuration not stated) 0.7%, CCOC(=O)c1c(NC(=S)Nc2ccccc2C)sc2c1CCC2 2.8%, CCCn1c(SCC(=O)Nc2ccc(C)c(S(=O)(=O)N3CCOCC3)c2)n[nH]c1=O -1.4%, CCOC(=O)c1c(/N=C/c2cc(C)ccc2O)sc2c1CCC2 -6%, Cc1nnc(SCC(=O)N2CCOCC2)[nH]c1=O -6.4%, COC(=O)N/N=C/c1ccc(-c2ccc(Cl)c(Cl)c2)o1 -1.3%, CCc1c(C)sc(NC(=O)/C=C/c2ccc3c(c2)OCO3)c1C(=O)OC 9.1%, CC(C)C(=O)Nc1ccc2c3c(cccc13)CC2 -4.8%, Cc1ccc(-n2c(SCC(=O)N3c4ccccc4Sc4ccccc43)nnc2-c2ccncc2)cc1 7.2%, COc1ccc(CCNC(=O)CSc2nc(-c3ccc(OC)c(OC)c3)ccc2C#N)cc1 8.9%, CC(Sc1nc2cc(Cl)ccc2s1)C(=O)Nc1ccc2c(c1)OCO2 (configuration not stated) 0.6%, C=CCn1c(SCn2nnc3ccccc3c2=O)nnc1-c1ccc(Cl)cc1 4.1%, CC(=O)Nc1ccc(NC(=S)NC(=O)c2ccc([N+](=O)[O-])c(C)c2)cc1 0.9%, CCCc1c(C)nc2c(Br)cccc2c1Cl 2.4%, COc1cc(/C=N/NC(=O)CCc2n[nH]c(=O)[nH]c2=O)ccc1O 15.1%, CC(=O)Nc1ccc(S(=O)(=O)N2CCN(c3ccc([N+](=O)[O-])c(NCCN4CCOCC4)c3)CC2)cc1 8.9%, CC(=O)N1CCN(CC(=O)Nc2ccc(SC(F)F)cc2)CC1 2.9%, COc1ccc(-c2csc(NC(=O)COC(=O)Cc3ccc(Cl)cc3Cl)n2)cc1 -1.1%, O=C(COC(=O)c1cc2c(s1)CCCC2)NCc1ccccc1Cl -0.1%, N#Cc1c(-c2ccc(F)cc2)cc(C2CC2)nc1SCC(=O)c1cccs1 12.6%, O=C(NC(=S)Nc1ccc(NC(=O)c2cccs2)cc1)c1ccc([N+](=O)[O-])cc1 55.8%, COc1cc(Cl)c(C)cc1NC(=O)[C@@H]1CCCN1C(=O)c1cccs1 -2.3%, COc1ccc(C2Nc3ccccc3C(=O)N2c2ccc(F)cc2)cc1Cn1nnc2ccccc21 (configuration not stated) -1.9%, CCCCC(O)(CCCC)C(=O)NN(C(=O)CCl)c1ccccc1 3.4%, CCc1nnc(NC(=O)C2CC(=O)N(c3ccc4c(c3)OCCO4)C2)s1 (configuration not stated) 5%, O=C(Cn1cnc2ccccc21)N/N=C/c1ccco1 -5.8%, CCOC(=O)C1=C(C)N=C2c3ccccc3C(=O)C2C1c1ccc(Br)cc1 (configuration not stated) 4.9%, CC1CCN(c2ccc(C(=O)NCc3ccc4c(c3)OCO4)cc2[N+](=O)[O-])CC1 0.5%, COC(=O)c1ccc(NC(=O)CSc2nncc3ccc(OC)c(OC)c23)cc1 3%, CCC1CCCCN1C(=S)Nc1ccc(SC(F)F)cc1 (configuration not stated) 1.7%, COc1cc(OC)c(C(=O)Nc2ccccc2-c2ccccc2)cc1OC 6.2%, COc1ccc(Nc2nc(N)nc(CSC(=S)N3CCC(C)CC3)n2)cc1 2.4%, Cc1c(Br)c([N+](=O)[O-])nn1CC(=O)Nc1sc2c(c1C(=O)OC(C)C)CCC(C)C2 (configuration not stated) 10.3%, CCOc1ccc(/C=N/OCC(=O)NCc2cccs2)cc1 -0.5%, O=C(CCCCn1c(=O)[nH]c2ccccc2c1=O)NCc1ccc2c(c1)OCO2 -2%, COc1ccc([N+](=O)[O-])cc1NC(=O)C(C)OC(=O)C1c2ccccc2Oc2ccccc21 (configuration not stated) -2.2%, Cc1ccc(O)c(CCc2ccccc2)n1 -3.8%, COc1cc(Cl)c(C)cc1NC(=O)COC(=O)c1cc(SC)ccc1Cl 0.1%, O=C(NCC1CCCO1)/C(=C/c1ccc(Cl)cc1)NC(=O)c1ccccc1 (configuration not stated) 0.2%, COc1ccc(C2c3c(C)nn(-c4ccccc4)c3NC(=O)N2c2ccccc2)cc1 (configuration not stated) -1.5%, Cc1cccc(-n2c(C)cc(/C=N/NC(N)=S)c2C)c1 -1.9%, COC(=O)c1ccc(C(=O)OC)c(NC(=S)N2CCN(c3cc(Cl)ccc3C)CC2)c1 -1.1%, CCOC(=O)C1CCN(c2ccc(C(=O)O)cc2[N+](=O)[O-])CC1 -3.3%, OCC(CO)(CO)NCc1ccc(-c2ccccc2)cc1 4.4%, OC(COCC1COc2ccccc2O1)CN1CCN(c2ccc(F)cc2)CC1 (configuration not stated) 4.1%, CSCCC(NC(=O)c1cc([N+](=O)[O-])cc([N+](=O)[O-])c1)c1nc2ccccc2[nH]1 (configuration not stated) 22%, CCOC(=O)c1cnc2ccc(F)cc2c1Nc1ccc2c(c1)OCCO2 4.3%, COc1ccc(-c2csc(NC(=O)CCCc3cccs3)n2)cc1 -1.8%, O=C(Nc1ccccc1Cl)c1ccccc1S(=O)(=O)c1ccccc1[N+](=O)[O-] 1%, Cc1cc(C(=O)CSc2nc(N)cc(=O)[nH]2)c(C)n1-c1cccc(F)c1 16.6%, COc1ccccc1CN(C)C(=O)C1(c2ccc(Cl)cc2)CC1 11.3%, Cc1ccc(OCC(=O)Nc2ccccc2Sc2ccc(Cl)cc2)c([N+](=O)[O-])n1 -1%, Cc1c(C(=O)NCCCc2ccccc2)cccc1[N+](=O)[O-] -3.8%, COCCn1c(=NC(=O)c2ccccc2[N+](=O)[O-])sc2cc(S(C)(=O)=O)ccc21 2%, CNc1ccc(NC(C)=O)cc1[N+](=O)[O-] 2.9%, O=C(N/N=C/c1cccc([N+](=O)[O-])c1)C1CC(=O)N(c2ccc(Br)cc2)C1 (configuration not stated) -1.9%, O=C(Nc1ccc2c(c1)OCO2)c1ccc(N2C(=O)c3ccccc3C2=O)cc1 23.5%, CCN(CC)c1ccc([N+](=O)[O-])cc1C(=O)O -7%, CCOC(=O)c1oc2c(CN3CCN(C)CC3)c(O)ccc2c(=O)c1-c1ccc(Br)cc1 2%, CCOc1ccc(CCNC(=O)CSc2cc(=O)n(C)c3ccc(Cl)cc23)cc1OCC 0.6%, Cc1ccc(NC(=O)CN(C)Cc2ccc(F)cc2)c([N+](=O)[O-])c1 -1%, Cc1ccc2[nH]cc(CCNC(=O)c3ccc([N+](=O)[O-])cc3)c2c1 -1.3%, CC(C)CCSc1ncnc2c1oc1nc3c(cc12)COC(C)(C)C3 6.2%, COc1ccc(OC)c(/C=C/C(=O)OCC(=O)Nc2ccc3c(c2)OCCO3)c1 -3.7%, COc1ccc(/C(N)=N/OC(=O)Cc2ccccc2)cc1 -3.3%, COc1ccc(Br)cc1CN(C)CC(=O)Nc1cc([N+](=O)[O-])ccc1OC -0.1%, O=C(CCCCCNC(=O)c1ccccc1)N/N=C/c1ccccc1 -6.5%, C/C(CC1CC(C)(C)OC1=O)=N/Nc1nc(-c2ccccc2)cs1 (configuration not stated) -0.2%, Clc1cccc(N=C2NN=C(c3ccc4c(c3)OCCO4)CS2)c1 4.8%, COc1ccc(NS(=O)(=O)c2ccc(NC(=S)NC(=O)/C=C/c3ccc(C)cc3)cc2)nn1 3.8%, O=C(Cc1c[nH]c2ccccc12)N/N=C/c1cccc(F)c1 1%, Cc1ccc(NC(=O)NC(=O)CSc2nnc(-c3ccc(OC(F)F)cc3)n2N)c(C)c1 -3.1%, CCCC/C(C)=N/NC(=O)NC1CCCCC1 -0.9%, COc1ccc(Cl)cc1NC(=O)[C@@H]1CCCN1C(=O)c1cccs1 2.8%, Cc1cccc(CC(=O)N2CCN=C2SCc2ccc([N+](=O)[O-])cc2)c1 5.7%, COc1ccc(C(CC(=O)Nc2ccc(C)cc2)NC(=O)C(F)(F)F)cc1 (configuration not stated) -0.4%, Cc1sc2ncnc(Sc3nc4ccccc4s3)c2c1C 12.1%, O=C(CN1CCN(c2ccccn2)CC1)N1CCc2ccccc21 3.8%, CCOc1ccc(NC(=S)NC(=O)/C=C/c2ccc(OC)cc2)c([N+](=O)[O-])c1 34.7%, CCOC(=O)c1c(NC(=O)C2CCN(S(=O)(=O)c3ccc(Cl)cc3)CC2)sc2c1CCCC2 15.1%, CC(C)N1C(=O)N(c2ccccc2)C(C)(O)CC1(C)C (configuration not stated) 3.2%, O=C(Cc1ccc(-c2ccccc2)cc1)NC(c1ccccc1)c1ccccc1 0.5%

activation, active:
Cc1ccc(-c2nnc(-c3ccc(NC(=O)c4cccs4)cc3)o2)cc1 161%, COCCn1c(C)cc(C2=NNC(=Nc3ccc(F)cc3)SC2)c1C 120%, O=C1N(Cc2ccc3c(c2)OCO3)c2ccccc2C1(O)c1c[nH]c2ccccc12 (configuration not stated) 65.9%, C=CCSc1nc(Cc2ccc(Cl)cc2)nc2ccccc12 69.1%, CC1(C)Cc2nc3sc4c(SCC(=O)NC(c5ccccc5)c5ccccc5)ncnc4c3cc2CO1 93.6%
